Results filed as inconclusive are left out. A call without a number means that no potency is given here. The source made the active and inactive calls. The call rests on the fitted dose curve; in most records, active means well fitted inhibition curve with a large enough effect; inconclusive means small, poorly fitted or top-dose-only effect; inactive means no such curve, though single readings can be large or run the other way.
The compounds below were run against Thioredoxin reductase 1, cytoplasmic (Rattus norvegicus) (UniProt O89049) (assay: qHTS Assay for Inhibitors of Mammalian Selenoprotein Thioredoxin Reductase 1 (TrxR1) (AID 488773; further: nearly all actives have a fitted effect of over 40% in size)). Details: purified TrxR1 enzyme activity; Potency: inhibition; series mostly up to 57.1 µM.
Chain of Thioredoxin reductase 1, cytoplasmic (Rattus norvegicus) (O89049 whole entry, looked up): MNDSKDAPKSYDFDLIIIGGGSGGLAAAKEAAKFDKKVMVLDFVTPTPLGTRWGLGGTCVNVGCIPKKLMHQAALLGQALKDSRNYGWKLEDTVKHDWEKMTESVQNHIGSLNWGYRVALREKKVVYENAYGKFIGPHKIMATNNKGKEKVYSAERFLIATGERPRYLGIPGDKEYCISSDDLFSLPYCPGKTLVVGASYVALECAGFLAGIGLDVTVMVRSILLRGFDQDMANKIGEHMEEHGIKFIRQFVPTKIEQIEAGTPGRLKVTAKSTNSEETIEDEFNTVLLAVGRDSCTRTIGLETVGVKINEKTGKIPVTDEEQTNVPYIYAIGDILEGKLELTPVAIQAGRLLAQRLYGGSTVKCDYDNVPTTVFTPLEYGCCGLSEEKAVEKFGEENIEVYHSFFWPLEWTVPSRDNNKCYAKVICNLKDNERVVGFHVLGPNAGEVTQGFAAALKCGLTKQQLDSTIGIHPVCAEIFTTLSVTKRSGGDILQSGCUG
Description: The selenoprotein thioredoxin reductase (TrxR; EC 1.8.1.9) is a FAD containing homodimeric pyridine nucleotide-disulfide oxidoreductase with many cellular roles. Together with NADPH and its prime substrate thioredoxin (Trx), the enzyme forms the core of the Trx system. The mammalian Trx system exerts a wide spectrum of functions including redox regulation, antioxidant defense, regulation of transcription factors as well as support of cell growth and replication. Many of these functions involve the reduction of Trx, which may subsequently reduce a number of different substrates including ribonucleotide reductase, peroxiredoxins or NFkB. Mammalian TrxR itself also has a broad substrate specificity, reducing both protein and non-protein substrates, including low molecular weight compounds such as dehydroascorbate, lipoic acid, ubiquinone, and juglone. In addition, several drugs in clinical use for anticancer treatment are indeed known to target TrxR1.
This BioAssay is a validation of an NADPH fluorescence-based, dual-purpose qHTS rTrxR1 assay designed to find potential inhibitors and substrates of rTrxR1. For this particular BioAssay, actives are potential inhibitors. See related BioAssay for substrate data deposition.
Assay protocol: 2 uL of reagents (buffer in column 4 as negative control and 90 nM rTrxR1 in columns 1-3 and 5-48) were dispensed into Greiner black solid-bottom 1,536-well assay plates, followed by 1 uL of NADPH (400 uM final concentration) to each well. The plates were centrifuged at 1000 rpm for 15 seconds and subsequently incubated for 5 min at room temperature (~22 deg C) to allow for rTrxR1 reduction. Compounds (23 nL) were then transferred via Kalypsys pin tool equipped with 1536-pin array (10 nL slotted pins, V&P Scientific, San Diego, CA). In addition, a duplicate 2-fold serial dilution of the control compounds auranofin, a known gold-based TrxR1 inhibitor, and juglone (5-hydroxy-1,4-naphthoquinone), a natural TrxR1 substrate, were pin-transferred to columns 2 and 3, respectively. After incubation for 15 min at room temperature (~22 deg C), 1 uL of selenite (400 uM final concentration) were dispensed to each well. The plate was immediately transferred to a ViewLux high-throughput CCD imager (PerkinElmer), wherein kinetic measurements of NADPH fluorescence (Ex 340 nm, Em 450 nm) were acquired (8 minute kinetic read, see Table 1). Read 1 was utilized to assess the capacity of a compound to serve as an rTrxR1 substrate, i.e. a decrease in NADPH fluorescence compared to the no-compound background is an indication of a substrate behavior for that particular compound. For inhibitory activity of a compound, delta values, computed as the difference in fluorescence intensity between the first and last reads of an 8-minute time kinetic window, were used. All reagents were diluted in an assay buffer consisting of 50 mM Tris-HCl, pH 7.5, 2 mM EDTA, and 0.01% Tween-20.
Throughout the screen, reagent bottle and all liquid lines were made light-tight to minimize reagent degradation. All screening operations were performed on a fully integrated robotic system (Kalypsys, San Diego, CA) containing one RX-130 and two RX-90 anthropomorphic robotic arms (Staubli, Duncan, SC). Library plates were screened starting from the lowest and proceeding to the highest concentration, and a 'double-pinning' step of the highest concentration was required to access higher concentrations of compounds. Vehicle-only plates, with DMSO being pin-transferred to the columns 5-48, were inserted uniformly at the beginning and the end of each library in order to monitor and record any shifts in the background, which can be affected by reagent dispensers or loss in enzyme activity over time. Screening data were corrected, normalized, and concentration-effect relationships were derived by using publicly-available curve fitting algorithms developed in-house (http://ncgc.nih.gov/pub/openhts).
With `CN(C)CCC=C1c2ccccc2CCc2ccccc21` the Potency was “inactive”.
For `Cc1cc(N)c2ccccc2[n+]1CCCCCCCCCC[n+]1c(C)cc(N)c2ccccc21`, the Potency was “inactive”.
With `CN(C)CC[C@@H](c1ccc(Cl)cc1)c1ccccn1` the Potency was “inactive”.
For `CN(C)CCCN1c2ccccc2Sc2ccc(Cl)cc21`, the Potency was “inactive”.
With `CC1=C(CC(=O)O)c2cc(F)ccc2/C1=C\c1ccc(S(C)(=O)=O)cc1` the Potency was “inactive”.
With `O=C1N=C(O)CN1/N=C/c1ccc(-c2ccc([N+](=O)[O-])cc2)o1` the Potency was “inactive”.
For `C[C@](N)(Cc1ccc(O)cc1)C(=O)O`, the Potency was “inactive”.
For `C#CCN(C)Cc1ccccc1`, the Potency was “inactive”.
With `CSc1ccc2c(c1)C(N1CCN(C)CC1)Cc1ccccc1S2` (stereo not given) the Potency was “inactive”.
In the case of `CNCCC(Oc1ccc(C(F)(F)F)cc1)c1ccccc1` (stereo not given), the Potency is reported as “inactive”.
`CCN(CC)CCOC(=O)C1(C2CCCCC2)CCCCC1` was tested, and the Potency was “inactive”.
`OCc1cc(C(O)CNCCCCCCOCCCCc2ccccc2)ccc1O` (stereo not given) was tested, and the Potency was “inactive”.
In the case of `CCN(CC)CCCC(C)Nc1c2ccc(Cl)cc2nc2ccc(OC)cc12` (stereo not given), the Potency is reported as “inactive”.
For `C=Cc1c(C)c2cc3[nH]c(cc4nc(cc5nc(cc1[nH]2)C(C)=C5CCC(=O)O)C(CCC(=O)O)=C4C)c(C)c3C=C`, the Potency was 13.4 µM (active).
`CCCCCCCCCCCCCCCC(=O)NCCO` was tested, and the Potency was “inactive”.
`CC[C@H]1CN2CCc3cc(OC)c(OC)cc3[C@@H]2C[C@@H]1C[C@H]1NCCc2cc(OC)c(OC)cc21` was tested, and the Potency was “inactive”.
For `CSc1ccc2c(c1)N(CCC1CCCCN1C)c1ccccc1S2` (stereo not given), the Potency was “inactive”.
For `CC(C)C(=O)c1c(C(C)C)nn2ccccc12`, the Potency was “inactive”.
In the case of `CC(C(O)c1ccc(O)cc1)N1CCC(Cc2ccccc2)CC1` (stereo not given), the Potency is reported as “inactive”.
With `Nc1ncnc2c1ncn2[C@@H]1O[C@H](CO)[C@@H](O)[C@H]1O` the Potency was “inactive”.
`NC(=O)c1ncn([C@@H]2O[C@H](CO)[C@@H](O)[C@H]2O)n1` was tested, and the Potency was “inactive”.
With `CCN(CC)CCNC(=O)c1cc(Cl)c(N)cc1OC` the Potency was “inactive”.
For `COc1ccc(Cl)cc1C(=O)NCCc1ccc(S(=O)(=O)NC(=O)NC2CCCCC2)cc1`, the Potency was “inactive”.
`CCCn1cnc2c1c(=O)n(CCCCC(C)=O)c(=O)n2C` was tested, and the Potency was “inactive”.
`C[C@]12C[C@H](O)[C@H]3[C@@H](CCC4=CC(=O)CC[C@@]43C)[C@@H]1CC[C@@H]2C(=O)CO` was tested, and the Potency was “inactive”.
`CNCCCC1c2ccccc2C=Cc2ccccc21` was tested, and the Potency was “inactive”.
In the case of `CC(C)(C(=O)O)c1ccc(C(O)CCCN2CCC(C(O)(c3ccccc3)c3ccccc3)CC2)cc1` (stereo not given), the Potency is reported as “inactive”.
With `Nc1cc(=O)[nH]c(N)n1` the Potency was “inactive”.
For `COCCOC(=O)C1=C(C)NC(C)=C(C(=O)OC/C=C/c2ccccc2)C1c1cccc([N+](=O)[O-])c1` (stereo not given), the Potency was “inactive”.
`CN(C)CCOC(C)(c1ccccc1)c1ccccn1` (stereo not given) was tested, and the Potency was “inactive”.
With `OCCN1CCN(CCCN2c3ccccc3Sc3ccc(Cl)cc32)CC1` the Potency was “inactive”.
With `CC(C)(C)c1onc(OCP(=O)(O)O)c1CC(N)C(=O)O` (stereo not given) the Potency was “inactive”.
In the case of `NC1CCN(c2cccc(Cl)n2)CC1`, the Potency is reported as “inactive”.
`CC(C)(C)[C@]1(O)CCN2C[C@H]3c4ccccc4CCc4cccc(c43)[C@@H]2C1` was tested, and the Potency was “inactive”.
With `C[C@]12CC[C@@H]3c4ccc(O)cc4CC[C@H]3[C@@H]1CCC2=O` the Potency was “inactive”.
In the case of `CN1CCN(C2Cc3ccccc3Sc3ccc(Cl)cc32)CC1` (stereo not given), the Potency is reported as “inactive”.
For `NC(N)=NCCC[C@H](N)C(=O)O`, the Potency was “inactive”.
`CNC(=O)Oc1ccc2c(c1)[C@]1(C)CCN(C)[C@@H]1N2C` was tested, and the Potency was “inactive”.
For `CC(=O)OCC(=O)[C@@]1(O)CC[C@H]2[C@@H]3CCC4=CC(=O)CC[C@]4(C)[C@H]3C(=O)C[C@@]21C`, the Potency was “inactive”.
In the case of `CC(CN(C)C)CN1c2ccccc2CCc2ccccc21` (stereo not given), the Potency is reported as “inactive”.
Potency means the concentration at half of the fitted maximal effect.
